For 16 compounds, Potency results are on record in PubChem BioAssay (NCATS).

Results filed as inconclusive are left out. Values without a mark were called inactive. Activity calls are given as the source filed them. Calls come from the whole dose curve; as a rule, active = well fitted curve in the direction sought with a large enough effect; inconclusive = small, poorly fitted or top-dose-only effect, or another doubt; inactive = no such curve, though single readings can be large; an effect the other way counts as inactive or inconclusive.

Test [1] can be described thus: qHTS of pediatric cancer cell lines to identify multiple opportunities for drug repurposing: Primary screen for Saos-2 cells (AID 1347097). Note: nearly all actives have a fitted effect of over 40% in size. An outline of the steps: (§1)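 Readout: CellTiter-Glo luminescence, 48 h treatment. Controls DMSO (neutral) and bortezomib 2.3 µM final (positive). Potency and efficacy taken from primary-screen concentration-response curves.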
(In qHTS, concentration-response curves come from the screen itself.)

Test [2] in a line: qHTS of pediatric cancer cell lines to identify multiple opportunities for drug repurposing: Primary screen for SK-N-SH cells (AID 1347098). Note: nearly all actives have a fitted effect of over 65% in size. The procedure, abridged: (§2)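 Cells (500-1,000/well) rested 5 h, then received compounds for 48 h; metabolically active cells were measured by CellTiter-Glo luminescence. Final concentrations spanned up to 46 µM (MIPE, 11-point) or 0.59 nM-46 µM (NPC, 8-point) in primary screens, 11-point in follow-ups.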

Test [3] in a line: qHTS of pediatric cancer cell lines to identify multiple opportunities for drug repurposing: Primary screen for NB1643 cells (AID 1347099). Note: nearly all actives have a fitted effect of over 50% in size. The procedure, abridged: as §1
A short description of test [4]: qHTS of pediatric cancer cell lines to identify multiple opportunities for drug repurposing: Primary screen for Rh18 cells (AID 1347102). Note: nearly all actives have a fitted effect of over 65% in size. An outline of the steps: (§3)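 Cells (500-1,000/well) in growth media were settled 5 h at 37 degrees C, then given compounds for 48 h. Viability was read as CellTiter-Glo luminescence. Primary runs used MIPE at 11 points (0.78 nM-46 µM) and NPC at 8 points (0.59 nM-46 µM); follow-ups used 11 points.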

Test [5] in a line: qHTS of pediatric cancer cell lines to identify multiple opportunities for drug repurposing: Primary screen for RD cells (AID 1347104). Note: nearly all actives have a fitted effect of over 55% in size. An outline of the steps: as §1
Test [6] can be described thus: qHTS of pediatric cancer cell lines to identify multiple opportunities for drug repurposing: Primary screen for MG 63 (6-TG R) cells (AID 1347105). Note: nearly all actives have a fitted effect of over 50% in size. An outline of the steps: as §1
A short description of test [7]: qHTS of pediatric cancer cell lines to identify multiple opportunities for drug repurposing: Primary screen for BT-12 cells (AID 1347101). Note: nearly all actives have a fitted effect of over 25% in size. The procedure, abridged: as §2
Test [8] can be described thus: qHTS of pediatric cancer cell lines to identify multiple opportunities for drug repurposing: Primary screen for OHS-50 cells (AID 1347103). Note: nearly all actives have a fitted effect of over 40% in size. An outline of the steps:
as §2

The nature of test [9]: qHTS of pediatric cancer cell lines to identify multiple opportunities for drug repurposing: Primary screen for LAN-5 cells (AID 1347100). The procedure, abridged: as §3
Potency is the fitted concentration of half-maximal effect.

On to `Cc1cc(N2CCOCC2)cc2[nH]c(-c3c(NC[C@@H](O)c4cccc(Cl)c4)cc[nH]c3=O)nc12`, for which the Potency is 0.0833 µM (active) in test [1]; 0.215 µM (active) in test [2]; 0.332 µM (active) in test [3]; 18.7 µM (active) in test [4]; 0.59 µM (active) in [5]; 2.96 µM (active) in [6].
On to `CC(C)c1cnn2c(NCc3ccccc3)cc(N[C@@H](CO)[C@H](O)CO)nc12`, for which the Potency was 0.296 µM (active) in test [1]; 0.304 µM (active) in [2]; 0.344 µM (active) in test [7]; 0.273 µM (active) in [8]; 0.372 µM (active) in [5].
For the compound `CC1(C)CC(=O)c2c(C(F)(F)F)nn(-c3ccc(C(N)=O)c(NC4CCC(OC(=O)CN)CC4)c3)c2C1` (stereo unspecified), the Potency is 0.264 µM (active) in test [1]; 0.235 µM (active) in [3]; 0.187 µM (active) in test [9]; 0.418 µM (active) in [4]; 0.306 µM (active) in test [8]; 0.187 µM (active) in [5].
Take `O=C(NC1CCNCC1)c1[nH]ncc1NC(=O)c1c(Cl)cccc1Cl`: the Potency is 1.66 µM (active) in test [1]; 1.71 µM (active) in test [2]; 1.93 µM (active) in test [7]; 0.968 µM (active) in test [8]; 0.332 µM (active) in test [5]; 3.72 µM (active) in test [6].
In the case of `CCCCc1nc2cc(C=CC(=O)NO)ccc2n1CCN(CC)CC`, the Potency is 0.0296 µM (active) in test [1]; 3.41 µM (active) in test [2]; 0.0833 µM (active) in test [9]; 0.193 µM (active) in test [7]; 0.0148 µM (active) in test [4]; 0.153 µM (active) in [8]. Further, the figures for the Potency in [5] and in [6] were 2.09 µM (active) and 3.72 µM (active), respectively.
For `CC(=O)c1c(C)c2cnc(Nc3ccc(N4CCNCC4)cn3)nc2n(C2CCCC2)c1=O`, the Potency is 18.7 µM (active) in [1]; 24.1 µM (active) in test [2]; 16.6 µM (active) in test [3]; 23.5 µM (active) in [4]; 19.3 µM (active) in [8]; 18.7 µM (active) in [5].
Turning to `COc1cc2c(Oc3ccc(-c4cnc(Nc5ccc(F)cc5)n(C)c4=O)cc3F)ccnc2cc1OCCCN1CCOCC1`, the Potency in test [1] was 2.09 µM (active); in test [2], 15.2 µM (active); in test [3] it was 14.8 µM (active); in [4], 2.64 µM (active); in test [8], 0.306 µM (active); in test [5] it was 9.35 µM (active).
Take `NCC(=O)Nc1ccc(-n2nc(C(F)(F)F)cc2-c2ccc3c(ccc4ccccc43)c2)cc1`: the Potency in test [1] was 26.4 µM (active); in test [3], 18.7 µM (active); in test [9], 23.5 µM (active); in test [7], 24.3 µM (active); in test [4], 26.4 µM (active); in [8] it was 30.6 µM (active). Also, the Potency in test [5] is 16.6 µM (active).
On to `CCN1CCN(CC(=O)Nc2ccc(-c3cccc4c(=O)cc(N5CCOCC5)oc34)c3sc4ccccc4c23)CC1`, for which the Potency in [1] is 2.96 µM (active); in [2] it was 6.07 µM (active); in test [9] it was 0.833 µM (active); in test [4], 1.18 µM (active); in test [8], 0.172 µM (active); in [5], 0.743 µM (active).
Regarding `CNC(=O)CN1CCC(Oc2cc3c(Nc4cccc(Cl)c4F)ncnc3cc2OC)CC1`, the Potency is 0.0187 µM (active) in test [1]; 0.0607 µM (active) in test [2]; 0.001 µM (active) in test [9]; 0.0014 µM (active) in test [7]; 0.001 µM (active) in test [8]; 0.0026 µM (active) in test [5].
As for `Cn1c2ccccc2c2c3c(c4c5ccccc5n(CCC#N)c4c21)CNC3=O`, the Potency is 0.935 µM (active) in [1]; 5.41 µM (active) in test [2]; 1.87 µM (active) in [3]; 5.44 µM (active) in test [8]; 14.8 µM (active) in test [6].
Turning to `Nc1ncnc2c1c(-c1cccc(OCc3ccccc3)c1)cn2C1CC(CN2CCCC2)C1` (stereo unspecified), the Potency in [1] is 0.743 µM (active); in test [3], 4.18 µM (active); in test [9], 1.32 µM (active); in test [4], 18.7 µM (active); in test [8], 0.432 µM (active); in test [5], 5.26 µM (active). Besides, the Potency in [6] is 18.7 µM (active).
For the compound `CC(C)(C)c1cnc(CSc2cnc(NC(=O)C3CCNCC3)s2)o1`, the Potency in test [1] was 0.743 µM (active); in test [2], 1.52 µM (active); in test [7], 0.432 µM (active); in [8] it was 0.273 µM (active); in test [5], 0.264 µM (active).
`COCCn1c2c([n+](Cc3cnccn3)c1C)C(=O)c1ccccc1C2=O`: the Potency in test [1] is 0.0372 µM (active); in test [3], 0.209 µM (active); in [9], 0.0047 µM (active); in [7], 0.0343 µM (active); in test [4], 0.0332 µM (active); in [5] it was 0.0118 µM (active). Besides, the Potency in [6] was 0.187 µM (active).
With `CCCn1c(=O)c2[nH]c(-c3cnn(Cc4cccc(C(F)(F)F)c4)c3)nc2n(CC)c1=O`, the Potency entry in test [2], in [3], in test [9], in [4] and in test [5] was “inactive” each time.
Consider `CC(C)c1ccccc1Cc1cc(C(=O)Nc2ccc(S(=O)(=O)c3ccccc3C(C)(C)C)cc2)c(O)c(O)c1O`, for which the Potency was 26.4 µM (active) in [1]; 23.5 µM (active) in test [9]; 21.7 µM (active) in test [7]; 18.7 µM (active) in test [4]; 24.3 µM (active) in test [8].
